# Laboratory results: the supplement of paper PMC11732987, “Enantioselective OTUD7B fragment discovery through chemoproteomics screening and high-throughput optimisation” (Communications Chemistry, 2025)
# Unmarked numbers belong to inactive results.
# Key:
# Assay in all cases: log2 ratio of Biotin-Ahx-Ub-VS probe labelling (fragment/DMSO); higher = less target engagement (more negative = stronger competition), active = hit call of the paper (q ≤ 0.05, log2 ratio ≤ -1)
# Conditions in all cases: compound concentration: 200 uM; treatment time: 3 h
# OTUD6B = molecular target: T1, OTUD6B (UniProt Q8N6M0)
# T1 sequence (whole entry): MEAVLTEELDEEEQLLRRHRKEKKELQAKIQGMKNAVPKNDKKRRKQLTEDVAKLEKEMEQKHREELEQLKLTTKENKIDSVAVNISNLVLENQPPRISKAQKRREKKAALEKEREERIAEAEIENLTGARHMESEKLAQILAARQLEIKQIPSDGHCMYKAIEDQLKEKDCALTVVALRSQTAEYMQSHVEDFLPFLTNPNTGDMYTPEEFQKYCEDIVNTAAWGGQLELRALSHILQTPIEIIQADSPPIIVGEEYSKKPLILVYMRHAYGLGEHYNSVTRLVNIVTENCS
# Procedure, shortened: (§1)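 Average log2 ratios of fragment over vehicle were obtained by unpaired t-test from global-median-normalised Spectronaut label-free quantities. Proteins with ≥2 unique peptides were included. HEK293T lysate (495 µg per sample) was treated in triplicate with fragment at 200 µM or vehicle for 3 h, then with Biotin-Ahx-Ub-VS at 0.5 µM final for 1 h, and labelled DUBs were NeutrAvidin-enriched and run by diaPASEF LC-MS/MS.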
# OTUD7B = molecular target: T2, OTUD7B (UniProt Q6GQQ9)
# T2 sequence (whole entry): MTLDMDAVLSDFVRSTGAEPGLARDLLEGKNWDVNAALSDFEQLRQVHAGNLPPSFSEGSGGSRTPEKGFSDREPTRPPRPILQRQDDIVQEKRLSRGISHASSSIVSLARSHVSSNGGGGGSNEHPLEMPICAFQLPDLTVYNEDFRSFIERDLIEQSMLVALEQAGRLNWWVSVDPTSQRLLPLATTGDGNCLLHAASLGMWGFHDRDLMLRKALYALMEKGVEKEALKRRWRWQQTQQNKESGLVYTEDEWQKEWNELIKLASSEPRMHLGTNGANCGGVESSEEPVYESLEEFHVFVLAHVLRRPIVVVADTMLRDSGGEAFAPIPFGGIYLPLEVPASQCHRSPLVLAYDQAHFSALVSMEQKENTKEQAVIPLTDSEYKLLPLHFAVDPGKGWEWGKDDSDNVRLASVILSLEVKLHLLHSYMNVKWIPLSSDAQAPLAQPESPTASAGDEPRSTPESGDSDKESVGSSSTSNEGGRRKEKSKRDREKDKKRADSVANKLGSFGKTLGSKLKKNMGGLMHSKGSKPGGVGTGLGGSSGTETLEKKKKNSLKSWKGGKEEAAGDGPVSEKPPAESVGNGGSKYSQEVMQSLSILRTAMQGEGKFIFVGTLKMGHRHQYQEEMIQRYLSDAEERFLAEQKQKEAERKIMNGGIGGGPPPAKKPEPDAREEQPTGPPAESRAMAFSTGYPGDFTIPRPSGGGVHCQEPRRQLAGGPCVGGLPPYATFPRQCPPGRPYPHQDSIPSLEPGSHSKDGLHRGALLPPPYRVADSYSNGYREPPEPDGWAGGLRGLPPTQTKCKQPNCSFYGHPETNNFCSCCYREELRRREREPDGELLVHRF
# Procedure, shortened: as §1
# PRPF8 = PRPF8 (UniProt Q6P2Q9)
# Procedure, shortened: as §1
# PSMD7 = molecular target: T3, PSMD7 (UniProt P51665)
# T3 sequence (whole entry): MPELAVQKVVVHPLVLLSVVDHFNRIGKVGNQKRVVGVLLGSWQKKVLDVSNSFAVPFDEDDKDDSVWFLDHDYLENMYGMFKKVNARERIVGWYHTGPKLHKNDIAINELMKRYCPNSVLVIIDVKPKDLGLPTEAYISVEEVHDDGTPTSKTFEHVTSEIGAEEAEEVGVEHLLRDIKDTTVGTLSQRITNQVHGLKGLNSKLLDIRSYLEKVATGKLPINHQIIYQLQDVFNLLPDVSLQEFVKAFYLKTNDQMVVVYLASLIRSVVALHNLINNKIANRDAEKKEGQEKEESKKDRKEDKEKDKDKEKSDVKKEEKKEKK
# Procedure, shortened: as §1
# UCHL1 = UCHL1 (UniProt P09936)
# Procedure, shortened: as §1
# UCHL3 = molecular target: T4, UCHL3 (UniProt P15374)
# T4 sequence (whole entry): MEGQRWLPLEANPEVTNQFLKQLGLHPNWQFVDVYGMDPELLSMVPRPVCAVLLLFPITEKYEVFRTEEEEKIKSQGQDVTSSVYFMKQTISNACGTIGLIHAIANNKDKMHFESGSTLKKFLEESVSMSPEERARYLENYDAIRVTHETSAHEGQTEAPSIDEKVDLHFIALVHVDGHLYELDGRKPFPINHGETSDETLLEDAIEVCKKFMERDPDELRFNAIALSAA
# Procedure, shortened: as §1
# UCHL5 = molecular target: T5, UCHL5 (UniProt Q9Y5K5)
# T5 sequence (whole entry): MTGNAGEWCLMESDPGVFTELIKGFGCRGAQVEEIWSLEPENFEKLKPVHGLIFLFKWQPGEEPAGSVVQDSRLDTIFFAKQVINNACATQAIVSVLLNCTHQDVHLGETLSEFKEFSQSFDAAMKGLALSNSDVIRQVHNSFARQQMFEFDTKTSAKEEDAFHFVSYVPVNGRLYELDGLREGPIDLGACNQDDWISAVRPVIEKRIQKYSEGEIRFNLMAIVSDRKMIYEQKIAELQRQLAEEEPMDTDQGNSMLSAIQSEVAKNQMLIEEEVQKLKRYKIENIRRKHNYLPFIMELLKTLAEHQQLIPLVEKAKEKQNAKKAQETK
# Procedure, shortened: as §1
# USP10 = USP10 (UniProt Q14694)
# Procedure, shortened: as §1
# USP15 = molecular target: T6, USP15 (UniProt Q9Y4E8)
# T6 sequence (whole entry): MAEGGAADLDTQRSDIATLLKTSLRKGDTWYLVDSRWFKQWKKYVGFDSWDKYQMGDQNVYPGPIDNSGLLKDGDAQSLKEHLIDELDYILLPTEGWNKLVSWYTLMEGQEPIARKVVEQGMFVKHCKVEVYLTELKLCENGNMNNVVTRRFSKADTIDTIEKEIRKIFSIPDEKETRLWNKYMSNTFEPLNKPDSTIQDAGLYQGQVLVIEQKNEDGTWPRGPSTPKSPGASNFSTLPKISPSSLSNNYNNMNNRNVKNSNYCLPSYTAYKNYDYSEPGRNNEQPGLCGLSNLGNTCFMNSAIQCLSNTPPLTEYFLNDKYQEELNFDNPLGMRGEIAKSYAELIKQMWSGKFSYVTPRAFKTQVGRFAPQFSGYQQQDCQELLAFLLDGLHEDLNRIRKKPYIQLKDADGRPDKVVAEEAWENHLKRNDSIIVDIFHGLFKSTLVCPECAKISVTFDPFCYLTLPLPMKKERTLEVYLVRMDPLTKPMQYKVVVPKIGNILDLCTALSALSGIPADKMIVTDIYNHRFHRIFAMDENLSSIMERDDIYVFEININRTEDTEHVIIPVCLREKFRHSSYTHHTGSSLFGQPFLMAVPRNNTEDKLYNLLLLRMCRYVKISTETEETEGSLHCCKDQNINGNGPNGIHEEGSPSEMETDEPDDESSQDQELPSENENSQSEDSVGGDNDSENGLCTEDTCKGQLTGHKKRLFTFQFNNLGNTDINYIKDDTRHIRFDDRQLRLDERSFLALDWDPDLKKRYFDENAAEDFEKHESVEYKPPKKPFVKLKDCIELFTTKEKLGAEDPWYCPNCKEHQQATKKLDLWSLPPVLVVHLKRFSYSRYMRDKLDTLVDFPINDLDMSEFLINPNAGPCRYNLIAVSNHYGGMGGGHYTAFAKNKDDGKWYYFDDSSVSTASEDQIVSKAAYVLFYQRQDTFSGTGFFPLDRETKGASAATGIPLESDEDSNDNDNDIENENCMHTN
# Procedure, shortened: as §1
# USP16 = USP16 (UniProt Q9Y5T5)
# Procedure, shortened: as §1
# Chain of USP16 (Q9Y5T5 whole entry, looked up): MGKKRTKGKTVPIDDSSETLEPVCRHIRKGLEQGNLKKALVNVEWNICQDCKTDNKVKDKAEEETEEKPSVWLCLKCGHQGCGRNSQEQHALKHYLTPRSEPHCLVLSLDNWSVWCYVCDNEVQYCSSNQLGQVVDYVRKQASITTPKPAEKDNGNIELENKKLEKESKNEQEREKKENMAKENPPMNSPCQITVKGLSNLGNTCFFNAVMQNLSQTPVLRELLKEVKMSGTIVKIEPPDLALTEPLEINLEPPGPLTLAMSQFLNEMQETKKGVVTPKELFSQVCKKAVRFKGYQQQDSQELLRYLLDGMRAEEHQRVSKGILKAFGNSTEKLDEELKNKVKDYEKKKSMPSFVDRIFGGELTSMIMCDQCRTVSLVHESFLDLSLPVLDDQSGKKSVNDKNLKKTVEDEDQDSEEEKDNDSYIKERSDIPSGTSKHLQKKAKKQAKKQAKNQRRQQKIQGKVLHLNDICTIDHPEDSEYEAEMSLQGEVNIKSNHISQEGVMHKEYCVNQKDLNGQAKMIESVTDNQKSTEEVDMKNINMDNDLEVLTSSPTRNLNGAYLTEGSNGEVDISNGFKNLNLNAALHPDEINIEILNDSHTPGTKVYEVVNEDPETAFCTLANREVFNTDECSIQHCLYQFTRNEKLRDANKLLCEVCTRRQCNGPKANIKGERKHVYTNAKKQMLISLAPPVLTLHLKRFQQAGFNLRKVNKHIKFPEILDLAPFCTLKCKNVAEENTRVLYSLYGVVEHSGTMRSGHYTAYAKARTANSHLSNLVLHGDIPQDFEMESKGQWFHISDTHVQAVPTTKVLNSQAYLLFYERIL
# Chain of UCHL1 (P09936 whole entry, looked up): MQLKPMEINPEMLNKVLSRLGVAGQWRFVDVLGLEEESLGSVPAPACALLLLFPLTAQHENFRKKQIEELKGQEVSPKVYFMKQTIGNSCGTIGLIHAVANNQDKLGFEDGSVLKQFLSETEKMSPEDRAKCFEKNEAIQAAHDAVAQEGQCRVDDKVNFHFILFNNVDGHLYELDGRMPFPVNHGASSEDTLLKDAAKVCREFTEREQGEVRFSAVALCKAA
# Chain of USP10 (Q14694 whole entry): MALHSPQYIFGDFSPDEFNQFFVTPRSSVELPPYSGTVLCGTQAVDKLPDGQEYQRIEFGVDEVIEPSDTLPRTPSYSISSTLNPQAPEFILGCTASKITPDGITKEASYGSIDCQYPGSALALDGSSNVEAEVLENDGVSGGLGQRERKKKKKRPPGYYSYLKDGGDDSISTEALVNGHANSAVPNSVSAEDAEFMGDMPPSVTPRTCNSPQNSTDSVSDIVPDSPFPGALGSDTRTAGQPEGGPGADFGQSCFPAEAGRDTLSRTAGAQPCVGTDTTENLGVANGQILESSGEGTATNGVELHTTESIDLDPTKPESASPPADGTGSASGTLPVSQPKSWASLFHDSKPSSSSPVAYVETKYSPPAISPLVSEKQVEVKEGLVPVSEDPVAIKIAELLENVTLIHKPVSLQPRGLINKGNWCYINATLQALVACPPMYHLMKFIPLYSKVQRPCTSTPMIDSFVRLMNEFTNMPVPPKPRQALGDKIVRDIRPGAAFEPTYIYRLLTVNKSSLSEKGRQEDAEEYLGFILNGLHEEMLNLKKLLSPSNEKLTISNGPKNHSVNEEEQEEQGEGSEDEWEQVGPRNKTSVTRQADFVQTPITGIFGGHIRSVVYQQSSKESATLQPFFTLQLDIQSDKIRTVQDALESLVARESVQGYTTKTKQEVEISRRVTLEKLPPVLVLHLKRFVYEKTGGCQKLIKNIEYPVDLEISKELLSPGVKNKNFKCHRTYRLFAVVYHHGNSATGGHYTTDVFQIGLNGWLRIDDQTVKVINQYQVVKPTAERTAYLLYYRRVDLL
smiles,measurement,setting,value
O=C(CCl)N1CCN(C(=O)N2CCCCC2)CC1,log2 ratio of Biotin-Ahx-Ub-VS probe labelling,OTUD6B,-1.28 (active)
same,log2 ratio of Biotin-Ahx-Ub-VS probe labelling,OTUD7B,-1.17 (active)
same,log2 ratio of Biotin-Ahx-Ub-VS probe labelling,PRPF8,-0.0826
same,log2 ratio of Biotin-Ahx-Ub-VS probe labelling,PSMD7,-0.335
same,log2 ratio of Biotin-Ahx-Ub-VS probe labelling,UCHL1,-2.3 (active)
same,log2 ratio of Biotin-Ahx-Ub-VS probe labelling,UCHL3,-0.528
same,log2 ratio of Biotin-Ahx-Ub-VS probe labelling,UCHL5,-0.96
same,log2 ratio of Biotin-Ahx-Ub-VS probe labelling,USP10,-0.21
same,log2 ratio of Biotin-Ahx-Ub-VS probe labelling,USP15,-0.839
same,log2 ratio of Biotin-Ahx-Ub-VS probe labelling,USP16,0.0515
